Results published in PubChem BioAssay (NCATS).
Results filed as inconclusive are left out. Activity calls are given as the source filed them. Unless noted, the call rests on the fitted dose curve; in most records, active means well fitted curve in the direction sought with a large enough effect; inconclusive means small, poorly fitted or top-dose-only effect, or another doubt; inactive means no such curve, though single readings can be large; an effect the other way counts as inactive or inconclusive.

Tests used:
[1] = Primary qHTS for inhibitors of nuclear receptor binding SET domain protein 2 (NSD2) in an isogenic RCH-ACV NSD2 p.E1099K mutant (9B) (AID 1645876); further: nearly all actives have a fitted effect of over 70% in size; further: potency means the concentration at half of the fitted maximal effect
[2] = Primary qHTS for inhibitors of nuclear receptor binding SET domain protein 2 (NSD2) in an RCH-ACV wild type WT cells (2C) (AID 1645877); further: nearly all actives have a fitted effect of over 70% in size; further: potency means the concentration at half of the fitted maximal effect
HEK293 = assay: Cytotoxic Profiling of Annotated Libraries Using Quantitative High-Throughput Screening (AID 1296008); settings: Five cell lines viability, CellTiter-Glo ATP luminescence, 48-72 h; max response: stronger effect = lower value; further: nearly all actives have a fitted effect of over 60% in size; further: potency means the concentration at half of the fitted maximal effect; on max response: on the % scale 0 is the no-effect control and ±100 the full control effect
In short: (§1)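 Compounds were pin-transferred onto cells and incubated 48 or 72 hr at 37 degree Celsius, 95% humidity. CellTiter-Glo was added, plates sat 10 min at room temperature, then ATP-coupled luminescence was imaged as the viability read-out.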

KB-3-1 = assay: as above; settings: Five cell lines viability, CellTiter-Glo ATP luminescence, 48-72 h; max response: stronger effect = lower value
In short: as §1

CAOV3 = assay: Primary qHTS to identify gynecologic anti-cancer compounds using libraries of approved drugs and bioactive compounds (AID 1345084); settings: Gynecologic cancer cell panel viability, ATPlite luminescence, 48 h; series mostly up to 57.5 µM; further: nearly all actives have a fitted effect of over 55% in size; further: potency means the concentration at half of the fitted maximal effect; on activity change, negative = cytotoxicity: on the % scale 0 is the no-effect control and ±100 the full control effect
In short: (§2)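 48 h compound exposure at 37 C, 5% CO2; five-point qHTS. ATPlite luminescence readout of cell ATP.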

[3] = P-glycoprotein substrates identified in KB-8-5-11 adenocarcinoma cell line, qHTS therapeutic library screen (AID 1346987); further: nearly all actives have a fitted effect of over 65% in size; further: potency means the concentration at half of the fitted maximal effect
In short: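 In this qHTS, P-gp-rich KB-8-5-11 cells received library compounds across a concentration range. Viability was quantified by luminescence after 72 h at 37 degree C.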

CRL-7250 = normal cell line; assay: Cytotoxic Profiling of Annotated Libraries Using Quantitative High-Throughput Screening (AID 1296008); settings: Five cell lines viability, CellTiter-Glo ATP luminescence, 48-72 h; max response: stronger effect = lower value; further: nearly all actives have a fitted effect of over 60% in size; further: potency means the concentration at half of the fitted maximal effect
In short: as §1

NIH3T3 = assay: qHTS assay to identify novel small-molecules to repurpose for Merkel cell carcinoma treatment (AID 1296009); settings: MCC and control cell lines, CellTiter-Glo viability, 72 h; at 44.8 µM (top of the series) unless noted; further: nearly all actives have a fitted effect of over 60% in size
In short: (§3)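 Luminescence from CellTiter-Glo, read 10 min after addition at room temperature, reported viability following a 72 hr, 37 degree celsius treatment with NPC or MIPE compounds in titration; values normalized to plate controls.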

HACAT = assay: as above; settings: MCC and control cell lines, CellTiter-Glo viability, 72 h; at 44.8 µM (top of the series) unless noted
In short: as §3

SKOV3 = assay: Primary qHTS to identify gynecologic anti-cancer compounds using libraries of approved drugs and bioactive compounds (AID 1345084); settings: Gynecologic cancer cell panel viability, ATPlite luminescence, 48 h; series mostly up to 57.5 µM; further: nearly all actives have a fitted effect of over 55% in size; further: potency means the concentration at half of the fitted maximal effect; on activity change, negative = cytotoxicity: on the % scale 0 is the no-effect control and ±100 the full control effect
In short: as §2

[4] = target: Cytochrome P450 2D6 (Homo sapiens) (UniProt P10635); assay: Cytochrome P450 family 2 subfamily D member 6 (CYP2D6) small molecule antagonists: luciferase biochemical (cell-free) qHTS assay (AID 1645840; active means well fitted curve in the direction sought with a large enough effect in the repeat runs; an effect the other way counts as inactive or inconclusive; further: on the % scale 0 is the no-effect control and ±100 the full control effect; nearly all actives have a fitted effect of over 55% in size)
Sequence of Cytochrome P450 2D6 (Homo sapiens) (P10635 whole entry, looked up): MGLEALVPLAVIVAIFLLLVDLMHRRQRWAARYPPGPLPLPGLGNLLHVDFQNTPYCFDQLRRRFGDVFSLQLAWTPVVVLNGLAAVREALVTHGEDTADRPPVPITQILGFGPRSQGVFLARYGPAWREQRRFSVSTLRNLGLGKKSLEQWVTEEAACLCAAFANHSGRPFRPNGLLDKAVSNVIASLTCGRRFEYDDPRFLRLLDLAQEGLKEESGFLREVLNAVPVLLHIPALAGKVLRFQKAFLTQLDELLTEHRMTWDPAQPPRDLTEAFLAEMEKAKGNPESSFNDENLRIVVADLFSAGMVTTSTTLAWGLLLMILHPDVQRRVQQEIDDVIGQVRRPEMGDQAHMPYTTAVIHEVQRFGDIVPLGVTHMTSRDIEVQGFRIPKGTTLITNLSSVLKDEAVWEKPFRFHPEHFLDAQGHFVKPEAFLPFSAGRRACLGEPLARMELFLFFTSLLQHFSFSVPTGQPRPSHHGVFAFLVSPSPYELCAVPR
In short: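 P450-Glo CYP2D6 system: proluciferin substrate converted by enzyme to luciferin, read by luminescence proportional to activity. Enzyme-substrate mix with compound 10 min at room temperature, then NADPH regeneration 1 h before detection reagent.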

[5] = target: Cytochrome P450 2C9 (Homo sapiens) (UniProt P11712); assay: Cytochrome P450 family 2 subfamily C member 9 (CYP2C9) small molecule antagonists: luciferase biochemical (cell-free) qHTS assay (AID 1645842; active means well fitted curve in the direction sought with a large enough effect in the repeat runs; an effect the other way counts as inactive or inconclusive; further: nearly all actives have a fitted effect of over 55% in size; further: potency means the concentration at half of the fitted maximal effect)
Sequence of Cytochrome P450 2C9 (Homo sapiens) (P11712 whole entry, looked up): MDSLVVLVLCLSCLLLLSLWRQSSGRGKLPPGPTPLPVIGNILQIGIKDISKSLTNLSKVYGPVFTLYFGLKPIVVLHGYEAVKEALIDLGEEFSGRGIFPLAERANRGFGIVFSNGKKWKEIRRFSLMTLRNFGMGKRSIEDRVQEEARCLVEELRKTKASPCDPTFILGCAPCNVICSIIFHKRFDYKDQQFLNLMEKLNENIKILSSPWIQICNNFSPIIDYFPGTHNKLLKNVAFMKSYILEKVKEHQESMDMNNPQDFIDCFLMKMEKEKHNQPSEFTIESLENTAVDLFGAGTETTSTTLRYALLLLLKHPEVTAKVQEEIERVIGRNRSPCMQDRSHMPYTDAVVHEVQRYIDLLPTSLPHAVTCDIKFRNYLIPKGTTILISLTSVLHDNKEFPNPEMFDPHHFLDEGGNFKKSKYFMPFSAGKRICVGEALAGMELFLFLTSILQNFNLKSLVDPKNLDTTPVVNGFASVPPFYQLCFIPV
In short: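 P450-Glo CYP2C9 system: proluciferin substrate with enzyme in mix containing 0.4% BSA, 10 min at room temperature, then NADPH regeneration solution added and incubated 1 h at 37C. Detection reagent stopped reaction; luminescence read after 20 min as RLU.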

HeLa = assay: Primary qHTS to identify gynecologic anti-cancer compounds using libraries of approved drugs and bioactive compounds (AID 1345084); settings: Gynecologic cancer cell panel viability, ATPlite luminescence, 48 h; series mostly up to 57.5 µM; further: nearly all actives have a fitted effect of over 55% in size; further: potency means the concentration at half of the fitted maximal effect; on activity change, negative = cytotoxicity: on the % scale 0 is the no-effect control and ±100 the full control effect
In short: as §2

[6] = qHTS drug screen for cell cycle checkpoint inhibitors in PARPi-resistant BRCA-mutant ovarian cancer cell lines. (AID 1963452; calls by dose curve); settings: PEO1/OlaR viability, CellTiter-Glo luminescence, 96 h, stronger effect = lower value
In short: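 PEO1, PEO4 and PEO1/OlaR ovarian cancer cells, 600 per well, exposed 96 h at 37C to a dilution series. Viability read by CellTiter-Glo luminescence, normalized to DMSO and empty wells; activity summarized as Z-AUC.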

CC[C@@H]1/C=C/C=C/C[C@H](C)C(O)[C@](C)(O)C(=O)[C@H](C)C(O)[C@H](C)C(=O)[C@H](C)[C@@H](O)[C@H](C)/C=C/C(=O)O[C@H]2[C@@H](C)[C@@H](CC1)O[C@]1(O[C@H](C[C@H](C)O)[C@H](C)CC1=O)[C@@H]2C (stereo partly specified)
active: Potency [1] 123 nM | Potency [2] 138 nM | Potency (HEK293) 17.4 nM | Potency (KB-3-1) 49.1 nM
inactive: activity change, negative = cytotoxicity (CAOV3) -25.5% [at 11.6 µM]

CO[C@@H]1[C@@H](O)[C@@H](O[C@H]2CC[C@]3(C=O)C4CC[C@]5(C)[C@@H](C6=CC(=O)OC6)CC[C@]5(O)[C@@H]4CC[C@H]3C2)O[C@@H](C)[C@H]1O[C@@H]1O[C@H](CO[C@@H]2O[C@H](CO)[C@@H](O)[C@H](O)[C@H]2O)[C@@H](O)[C@H](O)[C@H]1O (stereo partly specified)
inactive: outcome (NIH3T3) inactive [at 9.27 µM] | activity change, negative = cytotoxicity (CAOV3) -17.5% [at 11.6 µM]
active: Potency [3] 3480 nM | Potency [1] 2750 nM | Potency [2] 3460 nM | Potency (CRL-7250) 2190 nM

C#CC1(O)CCC2C3CCC4=CC(=O)CCC4=C3C=CC21C (stereo unspecified)
inactive: max response (CRL-7250) -2.47% | outcome (HACAT) | Potency (CAOV3) | Potency (SKOV3)

Cc1ccc(Cn2nc(C(=O)N[C@@H]3C(C)(C)[C@@H]4CC[C@@]3(C)C4)cc2-c2ccc(Cl)c(C)c2)cc1
active: Potency [5] 2680 nM
inactive: Potency [3] | Potency [4] | Potency [1] | Potency [2] | max response (CRL-7250) 0.138% | max response (KB-3-1) 0.44% | Potency (HeLa) | Potency (SKOV3)

CO[C@H]1C[C@H](O[C@H]2CC[C@]3(CO)[C@H]4CC[C@]5(C)[C@@H](C6=CC(=O)OC6)CC[C@]5(O)[C@@H]4CC[C@]3(O)C2)O[C@H](C)[C@H]1O
active: Potency [3] 22.4 nM | Potency [1] 50.2 nM | Potency [2] 79.6 nM | Potency (CRL-7250) 70.9 nM | Potency (KB-3-1) 224 nM | Potency (CAOV3) 355 nM | Potency (HeLa) 199 nM | Potency (SKOV3) 158 nM

C[C@H]1CC[C@@H]2[C@@H](C)[C@H]3[C@H](C[C@H]4[C@@H]5CC=C6CC(O[C@@H]7O[C@H](CO)[C@@H](O)[C@H](O[C@@H]8O[C@H](CO)[C@@H](O)[C@H](O)[C@H]8O)[C@@H]7O[C@@H]7O[C@@H](C)[C@H](O)[C@@H](O)[C@H]7O)CC[C@]6(C)[C@H]5CC[C@]34C)N2C1 (stereo partly specified)
inactive: outcome [3] inactive [at 9.29 µM] | max response (CRL-7250) -16.5% | outcome (NIH3T3) inactive [at 9.27 µM] | activity change, negative = cytotoxicity (CAOV3) 17.5% [at 11.6 µM]

CC(=O)NCCCOc1ccc(C(=O)N2CCC(N3C(=O)CCc4ccccc43)CC2)cc1
inactive: Potency [3] | Potency [4] | Potency [5] | max response (CRL-7250) 0.176% | max response (KB-3-1) 5.83% | Potency (HeLa) | Potency (SKOV3)

COc1ccc(CCNCc2ccc(OC)c3ccccc23)cc1
active: Potency [1] 14500 nM | Potency [2] 16300 nM
inactive: max response (CRL-7250) -2.06% | max response (KB-3-1) -13.8% | Potency (CAOV3) | Potency (HeLa) | Potency (SKOV3)

NC(=O)[C@@H](CC1CC1)[C@@H](CCC(F)(F)F)C(=O)N[C@H]1N=C(c2ccccc2)c2cccc(F)c2NC1=O
inactive: Potency [3] | Potency [4] | Potency [1] | Potency [2] | Z-AUC [6] -1.08 | max response (HEK293) 0.706% | max response (KB-3-1) 4.24% | Potency (CAOV3) | Potency (SKOV3)
-0.643: Z-AUC ([6]; measured here: PEO1 parental Z-AUC)
-1.43: Z-AUC ([6]; measured here: PEO4 Z-AUC)
